Screening data from PubChem.
Chlamy TAG: inducers of TAG accumulation in Chlamydomonas, primary screen, qHTS, Chlamydomonas reinhardtii. Nile Red fluorescence, 72 h. calls only at 10 µM (by protocol). 0.84% of 44,000 active; call rule not given here;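 further: hits raise Nile Red signal meaning more stored TAG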
* marks the source's active call; other numbers are inactive results; i = inactive; + = active, no number. Many of the other results were omitted from the sample, so hits are more common in it than they were.

SMILES	Chlamy TAG
COc1cc(/C=C\C(=O)c2ccco2)cc(OC)c1OC	i
Cc1ccc(C)c(N2CCN(C(=O)C3CCC3)CC2)c1	i
c1cc2c(cc1CN1CCCCC1)OCO2	i
Cc1sc(NC(=O)c2sc3ccccc3c2Cl)c(C(N)=O)c1C	i
CC1CCCCN1S(=O)(=O)c1ccc(C(=O)Nc2ccc([N+](=O)[O-])cc2)cc1 (configuration not stated)	i
O=C(COc1ccc([N+](=O)[O-])cc1)Nc1ccccc1C(=O)O	i
O=C(Nc1sc2c(c1C(=O)NC1CCS(=O)(=O)C1)CCCC2)c1ccc(Cl)cc1 (configuration not stated)	i
CCOc1ccc(N(C(C)C(N)=O)S(C)(=O)=O)cc1 (configuration not stated)	i
COc1ccc(C(=O)Nc2ccc(C(C)C)cc2)cc1[N+](=O)[O-]	i
CC(=O)N(C1=C(Nc2ccccc2)C(=O)c2ccccc2C1=O)c1ccccc1	+
O=C(CSc1nnc(NC(=O)c2ccc(Cl)cc2)s1)c1ccc(Br)cc1	i
CN(CC(O)COc1ccc(Br)cc1)C1CCCCC1 (configuration not stated)	+
Brc1cccc(OCCN2CCOCC2)c1	i
COc1ccc([N+](=O)[O-])cc1NS(=O)(=O)c1ccc(NC(C)=O)cc1	i
O=C(NCC1CCCO1)c1cc(-c2ccc3c(c2)OCO3)nc2ccccc12 (configuration not stated)	+
